The results in this text go back to PubChem BioAssay (NCATS).

Structures are written as SMILES. Several values for one entry are separate records, joined by “and”; a condition that tells them apart may be missing. Equal values may be shown once. Inconclusive results are not listed. Some compounds were tested as several samples or in several runs, with calls that do not always agree. Activity calls are given as the source filed them. The call rests on the fitted dose curve; in most records, active means well fitted curve in the direction sought with a large enough effect; inconclusive means small, poorly fitted or top-dose-only effect, or another doubt; inactive means no such curve, though single readings can be large; an effect the other way counts as inactive or inconclusive.

In experiment [1] the test system is NIH3T3. As to the kind of experiment: Cytotoxic Profiling of Annotated Libraries Using Quantitative High-Throughput Screening (AID 1296008). Further: nearly all actives have a fitted effect of over 60% in size. To be noted: Five cell lines viability, CellTiter-Glo ATP luminescence, 48-72 h; max response: stronger effect = lower value. In a few lines: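 Compounds were pin-transferred onto cells and incubated 48 or 72 hr at 37 degree Celsius, 95% humidity. CellTiter-Glo was added, plates sat 10 min at room temperature, then ATP-coupled luminescence was imaged as the viability read-out.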

Experiment [2] relates to HACAT. As to the kind of experiment: qHTS assay to identify novel small-molecules to repurpose for Merkel cell carcinoma treatment (AID 1296009). Further: nearly all actives have a fitted effect of over 60% in size. Further: potency means the concentration at half of the fitted maximal effect. To be noted: MCC and control cell lines, CellTiter-Glo viability, 72 h; at 44.8 µM (top of the series) unless noted. In a few lines: (§1)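 qHTS format: cells treated with library compounds in DMSO across 8 (NPC) or 11 (MIPE) concentrations. Readout after 72 hr at 37 degree celsius was CellTiter-Glo luminescence.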
(In general: In qHTS, concentration-response curves come from the screen itself.)

For experiment [3], the system named is HEK293T. The experiment is described as above. To be noted: MCC and control cell lines, CellTiter-Glo viability, 72 h; at 44.8 µM (top of the series). In a few lines:
as §1
(In general: ATP-based viability assays read luminescence as a measure of living cells.)

Experiment [4] concerns MCC-13. The experiment is described as above. To be noted: MCC and control cell lines, CellTiter-Glo viability, 72 h; series mostly up to 46 µM. The essentials: as §1
The test system of experiment [5] is MCC-26. The description is as above. To be noted: MCC and control cell lines, CellTiter-Glo viability, 72 h; series mostly up to 46 µM. The essentials:
as §1

For experiment [6], the system named is MKL-1. The description is as above. To be noted: MCC and control cell lines, CellTiter-Glo viability, 72 h; series mostly up to 46 µM. The essentials:
as §1

In experiment [7] the test system is MKL-2. The experiment is described as above. To be noted: MCC and control cell lines, CellTiter-Glo viability, 72 h; series mostly up to 46 µM. The essentials:
as §1

The test system of experiment [8] is NIH3T3. The description is as above. To be noted: MCC and control cell lines, CellTiter-Glo viability, 72 h; at 44.8 µM (top of the series) unless noted. The essentials: as §1
Experiment [9] concerns WaGa. Described as above. To be noted: MCC and control cell lines, CellTiter-Glo viability, 72 h; series mostly up to 46 µM. In a few lines:
as §1

Experiment [10] concerns C33A. As to the kind of experiment: Primary qHTS to identify gynecologic anti-cancer compounds using libraries of approved drugs and bioactive compounds (AID 1345084). Further: nearly all actives have a fitted effect of over 55% in size. As to conditions: Gynecologic cancer cell panel viability, ATPlite luminescence, 48 h; series mostly up to 57.5 µM. In a few lines:
(§2)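 Cells, 1,000 per well, were allowed to settle for 16 h at 37 C before compound addition. Five concentrations were tested for 48 h, and viability was read by ATPlite luminescence after 15 min at room temperature.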

In experiment [11] the test system is CAOV3. The description is as above. To be noted: Gynecologic cancer cell panel viability, ATPlite luminescence, 48 h; series mostly up to 57.5 µM. The essentials: as §2
In experiment [12] the test system is CASKI. The experiment is described as above. As to conditions: Gynecologic cancer cell panel viability, ATPlite luminescence, 48 h; series mostly up to 57.5 µM. The essentials:
as §2

Experiment [13] concerns Es-2. Described as above. To be noted: Gynecologic cancer cell panel viability, ATPlite luminescence, 48 h; series mostly up to 57.5 µM. In a few lines:
as §2

Experiment [14] relates to HeLa. The description is as above. As to conditions: Gynecologic cancer cell panel viability, ATPlite luminescence, 48 h; series mostly up to 57.5 µM. The essentials:
as §2

Experiment [15] has as its system Hek293T. The experiment is described as above. To be noted: Gynecologic cancer cell panel viability, ATPlite luminescence, 48 h, control line for the selectivity index; series mostly up to 57.5 µM. The essentials:
as §2

Experiment [16] deals with JEG-3. The description is as above. As to conditions: Gynecologic cancer cell panel viability, ATPlite luminescence, 48 h; series mostly up to 57.5 µM. In a few lines:
as §2

Experiment [17] relates to OV90. Described as above. As to conditions: Gynecologic cancer cell panel viability, ATPlite luminescence, 48 h; series mostly up to 57.5 µM. The essentials: as §2
The test system of experiment [18] is PA-1. The description is as above. As to conditions: Gynecologic cancer cell panel viability, ATPlite luminescence, 48 h; series mostly up to 57.5 µM. The essentials:
as §2

The test system of experiment [19] is UISO. As to the kind of experiment: qHTS assay to identify novel small-molecules to repurpose for Merkel cell carcinoma treatment (AID 1296009). Further: nearly all actives have a fitted effect of over 60% in size. Further: potency means the concentration at half of the fitted maximal effect. As to conditions: MCC and control cell lines, CellTiter-Glo viability, 72 h; series mostly up to 46 µM. The essentials: as §1
Experiment [20] has as its system SKOV3. The experiment in a line: Primary qHTS to identify gynecologic anti-cancer compounds using libraries of approved drugs and bioactive compounds (AID 1345084). Further: nearly all actives have a fitted effect of over 55% in size. As to conditions: Gynecologic cancer cell panel viability, ATPlite luminescence, 48 h; series mostly up to 57.5 µM. The essentials:
as §2
On the % scale 0 is the no-effect control and ±100 the full control effect.

Turning to `Cc1c(C)c2c(c(C)c1O)CCC(C)(COc1ccc(CC3SC(=O)NC3=O)cc1)O2` (centres undefined), the max response in experiment [1] was -1.07% (inactive). The outcome in experiment [1], in experiment [2], in experiment [3] and in [8] was inactive. Also, the Potency result in experiment [4], in [5], in experiment [6], in experiment [7], in experiment [10] and in experiment [11] was “inactive” in each case. Also, the Potency result in experiment [12], in experiment [13], in experiment [14], in experiment [15], in experiment [16] and in experiment [17] was “inactive” in each case. Moreover, the Potency result in [18] was “inactive”. Also, the Potency in [9] is 16.8 µM (active) and inactive.

On to `CC(c1cc2ccccc2s1)N(O)C(N)=O` (centres undefined), for which the max response in experiment [1] was 3.52% (inactive). Also, the result in [1], in experiment [3] and in experiment [8] was inactive. In addition, the Potency entry in [4], in [6], in [7], in [19], in experiment [9] and in experiment [10] was “inactive” throughout. In addition, the Potency entry in experiment [12], in experiment [13], in experiment [15], in experiment [16], in experiment [17] and in experiment [18] was “inactive” throughout. Moreover, in experiment [20], the Potency entry is “inactive”.

As for `CCCc1nc2c(C)cc(-c3nc4ccccc4n3C)cc2n1Cc1ccc(-c2ccccc2C(=O)O)cc1`, in experiment [1], the max response was 1.27% (inactive). For the same compound, the compound was called inactive in [1], in [2], in experiment [3] and in [8]. The Potency result in [4], in experiment [6], in [7], in experiment [19], in [9] and in [10] was “inactive” each time. Besides, the Potency result in experiment [11], in [12], in experiment [13], in experiment [14], in experiment [15] and in [16] was “inactive” each time. The Potency entry in [17], in experiment [18] and in [20] was “inactive” throughout.

With `NC(=O)c1cnccn1`, the max response in experiment [1] was 3.86% (inactive) and 2.38% (inactive). Moreover, the compound was classed as inactive in experiment [2] and in experiment [3]. Moreover, the Potency entry in [4], in experiment [5], in experiment [6], in experiment [7], in experiment [19] and in experiment [9] was “inactive” each time. The Potency entry in [10], in [11], in experiment [12], in [13], in experiment [14] and in experiment [15] was “inactive” each time. The Potency entry in [16], in [17], in experiment [18] and in [20] was “inactive” each time.

With `NC(N)=NC(=O)c1nc(Cl)c(N)nc1N`, the max response in experiment [1] is -0.651% (inactive). Further, the outcome in [1], in [2] and in experiment [8] was inactive. Moreover, the Potency result in [4], in [5], in [6], in experiment [7], in experiment [19] and in experiment [10] was “inactive” each time. Also, the Potency result in experiment [11], in experiment [12], in [13], in [14], in [15] and in experiment [16] was “inactive” in each case. The Potency result in [17], in experiment [18] and in experiment [20] was “inactive” throughout. For the same compound, the Potency result in [9] is “inactive and 29.9 µM (active)”.

With `O=C(O)COCCN1CCN(C(c2ccccc2)c2ccc(Cl)cc2)CC1` (centres undefined), the max response in [1] is -0.466% (inactive). Also, the outcome in experiment [1] and in [8] was inactive. Further, the Potency entry in experiment [4], in experiment [5], in experiment [6], in experiment [7], in [19] and in experiment [9] was “inactive” throughout. In addition, the Potency result in experiment [10], in experiment [11], in [12], in [13], in experiment [14] and in experiment [15] was “inactive” throughout. In addition, the Potency entry in experiment [16], in [17], in [18] and in experiment [20] was “inactive” each time.
